# Source: PubChem BioAssay (NCATS)
# Inconclusive results are not listed. Where a call stands in place of a potency, no number is given. Active and inactive are the calls of the source. Unless noted, calls come from the whole dose curve; as a rule, active = well fitted curve in the direction sought with a large enough effect; inconclusive = small, poorly fitted or top-dose-only effect, or another doubt; inactive = no such curve, though single readings can be large; an effect the other way counts as inactive or inconclusive.
# How the values were obtained:
# [1] = target: ATP-dependent 6-phosphofructokinase (Trypanosoma brucei brucei) (UniProt O15648); assay: qHTS Assay to Find Inhibitors of T. brucei phosphofructokinase: hit validation (AID 492961);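 note: luminescence reports ADP formed as PFK phosphorylates fructose-6-phosphate with ATP; series mostly up to about 51 µM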
# Sequence of ATP-dependent 6-phosphofructokinase (Trypanosoma brucei brucei) (O15648 whole entry, looked up): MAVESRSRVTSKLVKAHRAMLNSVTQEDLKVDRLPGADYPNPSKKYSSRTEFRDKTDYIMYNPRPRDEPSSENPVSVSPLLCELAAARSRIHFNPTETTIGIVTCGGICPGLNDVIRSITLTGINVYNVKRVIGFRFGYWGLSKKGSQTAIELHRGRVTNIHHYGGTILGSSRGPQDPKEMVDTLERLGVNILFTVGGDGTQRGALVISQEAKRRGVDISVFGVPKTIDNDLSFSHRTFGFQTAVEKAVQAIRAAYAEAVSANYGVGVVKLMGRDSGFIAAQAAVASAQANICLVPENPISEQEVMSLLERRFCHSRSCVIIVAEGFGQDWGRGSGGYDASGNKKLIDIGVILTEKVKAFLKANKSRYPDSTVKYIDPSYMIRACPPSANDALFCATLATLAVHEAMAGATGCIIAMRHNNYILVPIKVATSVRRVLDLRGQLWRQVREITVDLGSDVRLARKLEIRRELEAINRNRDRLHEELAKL
# Outline: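 Measures ADP output of PFK (1.25 nM) at 0.1 mM ATP, 0.5 mM F6P, pH 8.0 TEA buffer with 5 mM MgCl2. No-enzyme wells define full inhibition; uninhibited enzyme wells define zero.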
# [2] = target: D(1A) dopamine receptor (Homo sapiens) (UniProt P21728); assay: HTS Assay for Allosteric Agonists of the Human D1 Dopamine Receptor: Primary Screen for Agonists (AID 488981)
# Sequence of D(1A) dopamine receptor (Homo sapiens) (P21728 whole entry, looked up): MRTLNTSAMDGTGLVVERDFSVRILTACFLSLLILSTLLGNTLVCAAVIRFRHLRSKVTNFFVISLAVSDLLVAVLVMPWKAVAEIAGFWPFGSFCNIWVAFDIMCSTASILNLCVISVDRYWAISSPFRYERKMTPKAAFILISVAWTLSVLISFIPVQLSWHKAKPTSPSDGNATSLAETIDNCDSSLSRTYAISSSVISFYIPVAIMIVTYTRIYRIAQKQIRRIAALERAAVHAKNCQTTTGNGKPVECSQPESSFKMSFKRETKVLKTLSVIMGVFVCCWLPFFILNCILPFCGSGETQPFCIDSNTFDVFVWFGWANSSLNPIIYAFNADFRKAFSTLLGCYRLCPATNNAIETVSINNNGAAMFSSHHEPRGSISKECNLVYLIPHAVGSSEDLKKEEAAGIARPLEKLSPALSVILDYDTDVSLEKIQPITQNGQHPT
# Outline: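 Calcium flux in an inducible, force-coupled HEK293 Trex D1 line (overnight at 30 C): agonist mode is the 180 s kinetic read after compound; potentiator mode is the following 180 s read after dopamine at EC20.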
# [3] = target: D(1A) dopamine receptor (Homo sapiens) (UniProt P21728); assay: HTS Assay for Allosteric Agonists of the Human D1 Dopamine Receptor: Primary Screen for Potentiators (AID 488982)
# Description: Dopamine receptors (DARs) are involved in the etiology and/or therapy of a number of neuropsychiatric and endocrine disorders. For instance, all receptor-based antiparkinsonian drugs work via stimulating the […] DAR subtype whereas all FDA-approved antipsychotic agents are antagonists of this receptor. […] There are three different types of allosteric modulators that we are seeking, two of which will stimulate or augment receptor signaling, allosteric agonists and potentiators, while the third, allosteric antagonists, will attenuate receptor signaling. The present primary screening assay measures compound agonism by tracking calcium flux in a […], inducible Hek293 Trex D1 cell line.
# Freshly passaged cells are plated in 1536 well black, clear bottom plates at a density of 4000 cells/well in 3 ul of complete media containing 1x tetracycline inducer. After an overnight incubation at 30 C in 5% CO2, cells are loaded with 2 ul of the no wash Calcium Assay Kit (ABD Bioquest) and incubated at room temperature for 30 to 90 minutes. A 10 cycle (1 second/cycle) baseline measurement is taken and then the FDSS online 1536 pintool delivers 23 nl of compound library (as well as dopamine controls) to the plate. The plate is measured for kinetically at 1 cycle/sec for 180 seconds and is considered to be the agonist portion of the assay (eg, compounds which activate a positive calcium response during this portion are flagged as potential agonists). Following the 180 second read, 1 ul of an EC20 of dopamine is delivered by an onboard pipette head. Measurements are taken kinetically for an additional 180 seconds.
# [4] = target: D(1A) dopamine receptor (Homo sapiens) (UniProt P21728); assay: HTS Assay for Allosteric Agonists of the Human D1 Dopamine Receptor: Primary Screen for Antagonists (AID 488983);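 note: calcium flux response to an EC80 dopamine challenge measured with no-wash dye; nearly all actives have a fitted effect of over 65% in size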
# Outline: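 Calcium-flux read-out in inducible HEK293 T-REx cells expressing D1, dye-loaded 30–90 min at room temperature. Kinetic reads: 180 s after compound (agonist phase), then 180 s after an EC80 dopamine challenge.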
# [5] = Validation screen for small molecules that induce genotoxicity in human embryonic kidney (HEK293T) cells expressing luciferase-tagged ELG1 (AID 493106)
# Outline: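 ELG1-luciferase reporter readout (ONE-Glo, 30 min, room temperature) after 16 hr compound treatment at 37 °C of HEK293T cells at 2,000 per well. Rising luminescence flags genotoxic stress.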
# [6] = target: ATPase family AAA domain-containing protein 5 (Homo sapiens) (UniProt Q96QE3); assay: Validation screen for small molecules that inhibit ELG1-dependent DNA repair in human embryonic kidney (HEK293T) cells expressing luciferase-tagged ELG1 (AID 493107);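 note: series mostly up to about 46 µM; inhibitors lower the ELG1-luciferase luminescence signal; nearly all actives have a fitted effect of over 70% in size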
# Sequence of ATPase family AAA domain-containing protein 5 (Homo sapiens) (Q96QE3 whole entry, looked up, the tested form may be a part): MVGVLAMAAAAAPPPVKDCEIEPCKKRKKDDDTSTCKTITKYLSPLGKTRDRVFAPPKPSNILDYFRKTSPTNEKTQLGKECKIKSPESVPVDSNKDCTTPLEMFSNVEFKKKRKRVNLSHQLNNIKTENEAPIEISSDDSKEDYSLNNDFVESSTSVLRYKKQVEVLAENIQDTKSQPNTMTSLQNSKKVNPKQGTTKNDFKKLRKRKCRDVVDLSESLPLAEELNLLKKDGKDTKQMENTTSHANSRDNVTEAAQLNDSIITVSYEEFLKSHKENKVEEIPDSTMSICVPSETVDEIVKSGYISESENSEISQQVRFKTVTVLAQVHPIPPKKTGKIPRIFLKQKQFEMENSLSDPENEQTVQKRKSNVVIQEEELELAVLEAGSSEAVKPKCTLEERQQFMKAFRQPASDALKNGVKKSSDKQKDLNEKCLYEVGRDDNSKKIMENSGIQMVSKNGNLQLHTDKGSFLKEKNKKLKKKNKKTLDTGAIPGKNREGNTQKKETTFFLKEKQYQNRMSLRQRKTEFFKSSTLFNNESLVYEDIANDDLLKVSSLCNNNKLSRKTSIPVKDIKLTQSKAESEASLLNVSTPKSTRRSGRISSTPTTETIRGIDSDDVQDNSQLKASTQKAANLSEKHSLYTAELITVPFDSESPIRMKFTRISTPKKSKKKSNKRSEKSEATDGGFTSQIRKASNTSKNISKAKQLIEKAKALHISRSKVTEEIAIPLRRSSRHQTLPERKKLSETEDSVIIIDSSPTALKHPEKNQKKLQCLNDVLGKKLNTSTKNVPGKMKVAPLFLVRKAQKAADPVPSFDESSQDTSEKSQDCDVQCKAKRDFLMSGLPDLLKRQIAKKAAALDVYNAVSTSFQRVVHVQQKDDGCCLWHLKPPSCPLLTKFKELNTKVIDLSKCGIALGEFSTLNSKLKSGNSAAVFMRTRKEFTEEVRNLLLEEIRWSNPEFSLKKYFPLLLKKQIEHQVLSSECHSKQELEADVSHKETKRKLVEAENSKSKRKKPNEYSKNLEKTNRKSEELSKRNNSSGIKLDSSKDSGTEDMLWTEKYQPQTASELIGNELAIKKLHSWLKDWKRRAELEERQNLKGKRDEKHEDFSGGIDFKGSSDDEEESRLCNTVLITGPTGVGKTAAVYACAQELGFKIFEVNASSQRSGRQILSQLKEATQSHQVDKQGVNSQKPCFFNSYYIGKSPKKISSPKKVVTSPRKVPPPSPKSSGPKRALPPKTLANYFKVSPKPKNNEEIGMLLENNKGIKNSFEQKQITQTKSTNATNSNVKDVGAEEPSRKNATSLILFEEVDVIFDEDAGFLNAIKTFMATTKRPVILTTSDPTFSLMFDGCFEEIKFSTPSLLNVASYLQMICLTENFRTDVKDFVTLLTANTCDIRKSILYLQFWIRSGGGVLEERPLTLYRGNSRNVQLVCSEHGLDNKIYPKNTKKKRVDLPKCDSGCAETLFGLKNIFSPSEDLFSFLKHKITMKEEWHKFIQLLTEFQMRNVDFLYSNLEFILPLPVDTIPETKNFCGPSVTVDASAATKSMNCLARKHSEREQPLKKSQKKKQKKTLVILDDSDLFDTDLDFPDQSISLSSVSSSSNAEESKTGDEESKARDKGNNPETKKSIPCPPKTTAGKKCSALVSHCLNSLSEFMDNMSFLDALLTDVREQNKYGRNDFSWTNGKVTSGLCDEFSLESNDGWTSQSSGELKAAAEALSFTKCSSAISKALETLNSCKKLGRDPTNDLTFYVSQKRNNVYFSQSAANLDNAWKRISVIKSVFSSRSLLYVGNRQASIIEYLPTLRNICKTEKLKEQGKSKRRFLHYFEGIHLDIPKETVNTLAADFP
# Outline: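 Luciferase read-out, ONE-Glo, 30 min at room temperature, follows 16 h co-exposure at 37 C of compound and the DNA-damaging agent 5-fluorouridine. Cells: HEK293T with ELG1-luciferase fusion, 2,000 per well, DMSO as vehicle.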
# [7] = Nrf2 qHTS screen for inhibitors: Validation (AID 493153; active = well fitted inhibition curve with a large enough effect in the main read-out, with a control signal flat, not every such curve was filed as active; note: potency is the fitted concentration of half-maximal effect); details: Potency: luciferase luminescence; viability change: measured here: cytotoxicity max response
# Outline: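 Concentration-response on A549 ARE_Fluc reporter cells exposed 18-24 h at 37 C, 5% CO2. Cytotoxicity read first by CellTiter-Fluor fluorescence (Ex 405/Em 525), then Nrf2 inhibition by BugLite luminescence after 15 min.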
# [8] = target: Thyrotropin receptor (Homo sapiens) (UniProt P16473); assay: qHTS Assay for Antagonists of the Thyroid Stimulating Hormone Receptor (AID 488980); note: series mostly up to about 58 µM
# Sequence of Thyrotropin receptor (Homo sapiens) (P16473 whole entry, looked up): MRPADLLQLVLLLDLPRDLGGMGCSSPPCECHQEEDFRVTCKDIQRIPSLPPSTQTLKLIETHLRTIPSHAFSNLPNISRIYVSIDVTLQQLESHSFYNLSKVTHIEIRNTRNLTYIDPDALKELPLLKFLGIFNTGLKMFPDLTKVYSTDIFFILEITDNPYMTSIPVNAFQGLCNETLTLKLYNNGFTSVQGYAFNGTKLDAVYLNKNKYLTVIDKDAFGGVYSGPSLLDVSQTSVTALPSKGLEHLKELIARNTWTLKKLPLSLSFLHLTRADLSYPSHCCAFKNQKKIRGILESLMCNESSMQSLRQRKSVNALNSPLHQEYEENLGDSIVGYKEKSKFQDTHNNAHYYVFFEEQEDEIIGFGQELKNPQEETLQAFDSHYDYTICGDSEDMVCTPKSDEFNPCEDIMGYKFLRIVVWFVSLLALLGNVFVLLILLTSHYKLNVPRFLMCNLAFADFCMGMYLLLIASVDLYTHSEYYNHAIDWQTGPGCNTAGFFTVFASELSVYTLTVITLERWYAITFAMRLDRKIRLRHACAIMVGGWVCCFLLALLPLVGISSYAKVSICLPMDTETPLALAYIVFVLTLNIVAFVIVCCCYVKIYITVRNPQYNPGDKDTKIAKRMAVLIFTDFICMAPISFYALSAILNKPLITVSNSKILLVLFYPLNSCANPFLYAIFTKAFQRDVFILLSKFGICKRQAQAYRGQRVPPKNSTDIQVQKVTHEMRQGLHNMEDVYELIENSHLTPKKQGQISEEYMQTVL
# Outline: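 TSHR-HEK293 cells; 70 uM RO 20-1724 PDE inhibitor; compound + EC80 TSH (4 nM final); anti-cAMP cryptate antibody/cAMP-d2 in lysis buffer, 30 min RT; HTRF 665/620 nm read.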
# [9] = target: Tyrosyl-DNA phosphodiesterase 1 (Homo sapiens) (UniProt Q9NUW8); assay: Confirmation Assay for Inhibitors of Tyrosyl-DNA Phosphodiesterase (TDP1) (AID 489007); details: recombinant human TDP1 enzymatic activity, dose-response; note: potency is the fitted concentration of half-maximal effect; nearly all actives have a fitted effect of over 40% in size
# Sequence of Tyrosyl-DNA phosphodiesterase 1 (Homo sapiens) (Q9NUW8 whole entry, looked up): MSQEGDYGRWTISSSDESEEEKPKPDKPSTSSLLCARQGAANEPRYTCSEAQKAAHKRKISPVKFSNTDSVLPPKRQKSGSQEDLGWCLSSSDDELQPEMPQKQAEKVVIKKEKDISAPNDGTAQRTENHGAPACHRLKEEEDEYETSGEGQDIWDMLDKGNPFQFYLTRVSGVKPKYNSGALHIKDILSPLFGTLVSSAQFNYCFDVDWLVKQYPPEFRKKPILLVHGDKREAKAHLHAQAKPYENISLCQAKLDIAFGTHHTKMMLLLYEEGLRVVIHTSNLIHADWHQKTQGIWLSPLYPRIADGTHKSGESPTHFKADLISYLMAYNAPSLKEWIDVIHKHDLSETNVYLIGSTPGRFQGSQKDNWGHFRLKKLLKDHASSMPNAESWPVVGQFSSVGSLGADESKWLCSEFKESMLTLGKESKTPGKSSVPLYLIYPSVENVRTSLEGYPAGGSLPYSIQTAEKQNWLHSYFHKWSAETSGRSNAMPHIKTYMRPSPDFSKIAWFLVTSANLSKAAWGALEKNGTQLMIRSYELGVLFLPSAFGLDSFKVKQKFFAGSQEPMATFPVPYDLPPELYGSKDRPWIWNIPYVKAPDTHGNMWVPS
# Outline: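 AlphaScreen assay of tyrosine-FITC cleavage from a biotinylated DNA substrate (15 nM) by E. coli-expressed human Tdp1 (1 nM). Sequence: compound preincubation 15 min, reaction 5 min, bead detection 10 min, all at room temperature. No-enzyme wells give maximum signal.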
# [10] = target: Thyrotropin-releasing hormone receptor (Homo sapiens) (UniProt P34981); assay: qHTS for Small Molecule Agonists and Allosteric Enhancers of Human TRH Receptor: Validation Screen for Agonists (AID 493127;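 active = calcium activation more than 3 SD above the typical response in the agonist read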;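 note: intracellular calcium rise by fluo-8 fluorescence before TRH EC20 addition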); details: TRH receptor agonist cell assay; at 2 µM; stronger effect = higher value
# Sequence of Thyrotropin-releasing hormone receptor (Homo sapiens) (P34981 whole entry, looked up): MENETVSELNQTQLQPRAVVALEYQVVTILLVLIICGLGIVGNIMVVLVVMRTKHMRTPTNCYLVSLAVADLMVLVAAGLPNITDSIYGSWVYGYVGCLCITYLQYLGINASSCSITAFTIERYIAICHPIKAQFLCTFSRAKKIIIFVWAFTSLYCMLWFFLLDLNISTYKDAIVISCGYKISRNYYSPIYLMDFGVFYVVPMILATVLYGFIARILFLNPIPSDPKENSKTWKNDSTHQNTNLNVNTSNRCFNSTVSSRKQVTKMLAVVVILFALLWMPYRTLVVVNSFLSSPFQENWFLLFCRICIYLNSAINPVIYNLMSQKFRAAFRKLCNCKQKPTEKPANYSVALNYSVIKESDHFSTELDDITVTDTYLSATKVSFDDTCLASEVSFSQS
# Outline: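 Compound-evoked intracellular calcium release in fluo-8-loaded TRHR cells, read kinetically on FDSS (Ex 480/Em 530, 1 s/cycle) after 23 nL pintool transfer. Agonist phase preceded 10 nM TRH EC20 addition.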
compound,measurement,setting,value
CN(Cc1ccc(C(C)(C)C)cc1)Cc1cccc2ccccc12,Potency,[1],inactive
O[C@@H](c1cc(C(F)(F)F)nc2c(C(F)(F)F)cccc12)[C@H]1CCCCN1,Potency,[1],inactive
C[C@@H](O)[C@H]1C(=O)N2C(C(=O)O)=C(S[C@@H]3CN[C@H](CNS(N)(=O)=O)C3)[C@H](C)[C@H]12,Potency,[1],inactive
CCOC(=O)[C@H](CCc1ccccc1)N[C@@H](C)C(=O)N1[C@H](C(=O)O)C[C@H]2CCCC[C@@H]21,outcome,[2],inactive
same,outcome,[3],inactive
same,outcome,[4],inactive
same,Potency,[1],inactive
same,outcome,[5],inactive
same,outcome,[6],inactive
same,Potency,[7],inactive
same,viability change,[7],-5.88%
Cc1cc(-c2ccccc2)nnc1NCCN1CCOCC1,Potency,[1],inactive
CC(C)Nc1cccnc1N1CCN(C(=O)c2cc3cc(NS(C)(=O)=O)ccc3[nH]2)CC1,Potency,[1],inactive
NCc1ccccc1Sc1ccccc1CO,Potency,[1],inactive
CN=C(N)NCCC[C@H](N)C(=O)O,outcome,[2],inactive
same,outcome,[3],inactive
same,outcome,[4],inactive
same,outcome,[5],inactive
same,outcome,[6],inactive
same,Potency,[7],inactive
same,viability change,[7],2.51%
CCOc1ccccc1C(N)=O,Potency,[1],inactive
c1ccc(-c2nc[nH]c2-c2ccccc2)cc1,Potency,[1],inactive
C[N+]1(CC2COC(c3ccccc3)(C3CCCCC3)O2)CCCCC1 (stereo not drawn),Potency,[1],inactive
CC(C)(C)NC[C@H](O)COc1nsnc1N1CCOCC1,outcome,[2],inactive
same,outcome,[3],inactive
same,outcome,[4],inactive
same,outcome,[5],inactive
same,outcome,[6],inactive
same,Potency,[7],inactive
same,viability change,[7],2.77%
c1ccc(CC2=NCCN2)cc1,Potency,[1],inactive
Cc1cccc(C)c1NC(=O)CN1CCCCCC1,Potency,[1],inactive
CC(=O)Nc1ncc([N+](=O)[O-])s1,Potency,[1],inactive
Cc1ccccc1OCC(O)CO (stereo not drawn),Potency,[1],inactive
O=C(CCN1CCN2CCCC2C1)N1c2ccccc2Sc2ccc(Cl)cc21 (stereo not drawn),Potency,[1],inactive
CCCCN=C(N)N=C(N)N,Potency,[1],inactive
CC(=O)NCCCCCC(=O)O,Potency,[1],inactive
CC(=O)Nc1ccc(OC(=O)c2ccccc2OC(C)=O)cc1,Potency,[1],inactive
O=c1[nH]c(=O)n([C@H]2C[C@H](O)[C@@H](CO)O2)cc1F,Potency,[1],inactive
CN(C)CCC[C@@]1(c2ccc(F)cc2)OCc2cc(C#N)ccc21,Potency,[1],inactive
CC1CCc2c(N3CCC(O)CC3)c(F)cc3c(=O)c(C(=O)O)cn1c23 (stereo not drawn),Potency,[1],inactive
CCOC(=O)C(C#N)=C(c1ccccc1)c1ccccc1,Potency,[1],inactive
CC(=O)O[C@]1(C(C)=O)CC[C@H]2[C@@H]3C=C(Cl)C4=CC(=O)CC[C@]4(C)[C@H]3CC[C@@]21C,Potency,[1],inactive
Cc1ccc(S(=O)(=O)NC(=O)NC2CCCC2)cc1,Potency,[1],inactive
CCC(CC)(CC(=O)Nc1cccc(/C=C/c2nc(C3CCC3)cs2)c1)C(=O)O,Potency,[1],inactive
Cc1ccc(O)c([C@H](CCN(C(C)C)C(C)C)c2ccccc2)c1,Potency,[1],inactive
O=C(Nc1ncc([N+](=O)[O-])s1)c1cccs1,Potency,[1],inactive
Cc1ccc(-c2ncc(Cl)cc2-c2ccc(S(C)(=O)=O)cc2)cn1,Potency,[1],inactive
CC(=O)OCC1=C(C(=O)O)N2C(=O)[C@@H](NC(=O)CSc3ccncc3)[C@H]2SC1,outcome,[8],inactive
same,Potency,[9],2 µM (active)
same,activation,[10],0.5% (inactive)
FC1(F)C(F)(F)C(F)(F)C2(F)C(F)(F)C(F)(F)C(F)(F)C(F)(F)C2(F)C1(F)F (stereo not drawn),Potency,[1],inactive
O=C(NC1CCN(CCc2c[nH]c3ccccc23)CC1)c1ccccc1,Potency,[1],inactive
NC(N)=NCc1cccc(I)c1,outcome,[8],inactive
same,outcome,[2],inactive
same,outcome,[3],inactive
same,outcome,[4],inactive
same,Potency,[1],inactive
same,outcome,[5],inactive
same,outcome,[6],inactive
same,activation,[10],-0.0625% (inactive)
same,Potency,[7],20.6 µM (active)
same,viability change,[7],2.28%
CN1CCN(c2c(F)cc3c(=O)c(C(=O)O)cn4c3c2SCC4)CC1,Potency,[1],inactive
CN(C)CCN1C(=O)c2ccccc2N(C)c2ccccc21,Potency,[1],inactive
CC(C)[N+](C)(C)CC(O)COc1cccc2ccccc12 (stereo not drawn),Potency,[1],inactive
Clc1cccc(C(c2ccc3nc[nH]c3c2)n2ccnc2)c1 (stereo not drawn),Potency,[1],inactive
O=C(O)c1ccc(S(=O)(=O)N(Cl)Cl)cc1,Potency,[1],inactive
O=C(CN1CCN(Cc2ccc3c(c2)OCO3)CC1)N1c2ccccc2Sc2ccccc21,Potency,[1],inactive
CC(=O)Oc1ccc(C)cc1,Potency,[1],inactive
C=C[C@@]1(C)CC(=O)[C@]2(O)[C@@]3(C)[C@@H](O)CCC(C)(C)[C@@H]3[C@H](O)[C@H](OC(C)=O)[C@@]2(C)O1,Potency,[1],inactive
COc1cc([C@H]2Oc3cc([C@H]4Oc5cc(O)cc(O)c5C(=O)[C@@H]4O)ccc3O[C@@H]2CO)ccc1O,Potency,[1],inactive
NC(N)=NN=C(/C=C/c1ccc([N+](=O)[O-])o1)/C=C/c1ccc([N+](=O)[O-])o1,Potency,[1],inactive
CCC1Nc2cc(Cl)c(S(N)(=O)=O)cc2S(=O)(=O)N1 (stereo not drawn),Potency,[1],inactive
CC(C)(C)CC(C)(C)c1ccc(O)c(-n2nc3ccccc3n2)c1,Potency,[1],inactive
CCNC(=O)/C=C/c1cccc(Br)c1,Potency,[1],inactive
Nc1ccc(S(=O)(=O)NCc2ccccc2)cc1,Potency,[1],inactive
Cc1cc(C)cc(OCC2CNC(=O)O2)c1 (stereo not drawn),Potency,[1],inactive
CN(C)C(=O)Nc1ccc(Cl)c(Cl)c1,Potency,[1],inactive
COc1cc(C(=O)N2CCCCCCC2)cc(OC)c1OC,Potency,[1],inactive
CCCCCCCCCCCCCCCCO,Potency,[1],inactive
CCN(CC)CCNC(=O)COc1ccc(OC)cc1,Potency,[1],inactive
Cn1c(=O)c2[nH]c(Br)nc2n(C)c1=O,Potency,[1],inactive
CC1=C(C(=O)O)N2C(=O)[C@@H](NC(=O)[C@H](N)c3ccccc3)[C@H]2SC1,Potency,[1],inactive
CCCCc1cc2ccccc2c(OCCN(C)C)n1,Potency,[1],inactive
CC(C)Cc1ccc(CC(=O)O)cc1,Potency,[1],inactive
Oc1ccccc1C=NCc1ccccc1,Potency,[1],inactive
Nc1ccc(C(=O)NCC(=O)O)cc1,Potency,[1],inactive
CCOc1ccccc1OCCN[C@H](C)Cc1ccc(OC)c(S(N)(=O)=O)c1,Potency,[1],inactive
Nc1nc(N)c(-c2ccccc2)s1,Potency,[1],inactive
Nc1ccc(S(=O)(=O)Nc2cnc3ccccc3n2)cc1,Potency,[1],inactive
CC(C)CCCC(C)N (stereo not drawn),Potency,[1],inactive
CCOC(=O)c1ccc(N)cc1,Potency,[1],inactive
C#C[C@]1(O)CC[C@H]2[C@@H]3CCc4cc(OC)ccc4[C@H]3CC[C@@]21C,Potency,[1],inactive
O=S(c1cc(Cl)cc(Cl)c1O)c1cc(Cl)cc(Cl)c1O,Potency,[1],inactive
CCCCCCCCOc1ccc(C(=O)c2ccccc2)c(O)c1,Potency,[1],inactive
O=C(Nc1cccc(C2=NCCN2)c1)Nc1cccc(C2=NCCN2)c1,Potency,[1],inactive
NS(=O)(=O)c1cc(C(=O)O)cc(N2CCCC2)c1Oc1ccccc1,Potency,[1],inactive
CCOc1cc(OCC)c(C(=O)CCC(=O)O)cc1OCC,Potency,[1],inactive
COc1ccc(C(=O)c2ccccc2O)c(O)c1,Potency,[1],inactive
COc1cc(NS(=O)(=O)c2ccc(N)cc2)ncn1,Potency,[1],inactive
C/C=C/c1ccc(O)c(OC)c1,Potency,[1],inactive
